Test results: the supplement of paper PMC6992640

tested on: HCI01 (cells of a triple-negative basal-like breast cancer xenograft); test: cell viability of combination (% of vehicle); higher = less cytotoxic; details: 1 µM; 72 h; partner dose: 10 nM
Method: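 PDX cells were treated for 72 h with each drug at 1 µM plus afatinib (10 nM; 1 µM for WHIM30). Luciferase viability is expressed as percent of vehicle.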

| Structure (SMILES) | cell viability of combination |
| --- | --- |
| CNCCC(Oc1ccc(C(F)(F)F)cc1)c1ccccc1.Cl (stereo not given) [Fluoxetine HCl] + CN(C)C/C=C/C(=O)Nc1cc2c(Nc3ccc(F)c(Cl)c3)ncnc2cc1O[C@H]1CCOC1 [Afatinib] | 46.4 |
| Cc1cccc(CN2CCN(C(c3ccccc3)c3ccc(Cl)cc3)CC2)c1.Cl.Cl (stereo not given) [Meclizine 2HCl] + CN(C)C/C=C/C(=O)Nc1cc2c(Nc3ccc(F)c(Cl)c3)ncnc2cc1O[C@H]1CCOC1 [Afatinib] | 65.4 |
| CC1=CC(=O)c2ccccc2C1=O [Menadione] + CN(C)C/C=C/C(=O)Nc1cc2c(Nc3ccc(F)c(Cl)c3)ncnc2cc1O[C@H]1CCOC1 [Afatinib] | 55.8 |
| CCC(NC(=O)C(C)NC)C(=O)N1CC(O)CC1Cc1c(-c2[nH]c3cc(F)ccc3c2CC2CC(O)CN2C(=O)C(CC)NC(=O)C(C)NC)[nH]c2cc(F)ccc12 (stereo not given) + CN(C)C/C=C/C(=O)Nc1cc2c(Nc3ccc(F)c(Cl)c3)ncnc2cc1O[C@H]1CCOC1 [Afatinib] | 42.3 |
| CCOc1cc2ncc(C#N)c(Nc3ccc(OCc4ccccn4)c(Cl)c3)c2cc1NC(=O)C=CCN(C)C [Neratinib (HKI-272)] + CN(C)C/C=C/C(=O)Nc1cc2c(Nc3ccc(F)c(Cl)c3)ncnc2cc1O[C@H]1CCOC1 [Afatinib] | 60.9 |
| Cl.OC(c1cc(C(F)(F)F)nc2c(C(F)(F)F)cccc12)C1CCCCN1 (stereo not given) [Mefloquine hydrochloride] + CN(C)C/C=C/C(=O)Nc1cc2c(Nc3ccc(F)c(Cl)c3)ncnc2cc1O[C@H]1CCOC1 [Afatinib] | 49.3 |
| COc1cccc2c1C(=O)c1c(O)c3c(c(O)c1C2=O)CC(O)(C(=O)CO)CC3OC1CC(N)C(O)C(C)O1.Cl (stereo not given) [Doxorubicin (Adriamycin) HCl] + CN(C)C/C=C/C(=O)Nc1cc2c(Nc3ccc(F)c(Cl)c3)ncnc2cc1O[C@H]1CCOC1 [Afatinib] | 49.5 |
| CCc1cnn2c(NCc3ccc[n+]([O-])c3)cc(N3CCCCC3CCO)nc12 (stereo not given) + CN(C)C/C=C/C(=O)Nc1cc2c(Nc3ccc(F)c(Cl)c3)ncnc2cc1O[C@H]1CCOC1 [Afatinib] | 25.6 |
| CN(C)c1ccc(C(=C2C=CC(=[N+](C)C)C=C2)c2ccc(N(C)C)cc2)cc1.[Cl-] [Crystal Violet] + CN(C)C/C=C/C(=O)Nc1cc2c(Nc3ccc(F)c(Cl)c3)ncnc2cc1O[C@H]1CCOC1 [Afatinib] | 45 |
| CC(Oc1cc(-c2cnn(C3CCNCC3)c2)cnc1N)c1c(Cl)ccc(F)c1Cl [(R)-Crizotinib] + CN(C)C/C=C/C(=O)Nc1cc2c(Nc3ccc(F)c(Cl)c3)ncnc2cc1O[C@H]1CCOC1 [Afatinib] | 66 |
| CCCCCOc1ccc(-c2ccc(-c3ccc(C(=O)N[C@H]4C[C@@H](O)[C@@H](O)NC(=O)[C@@H]5[C@@H](O)[C@@H](C)CN5C(=O)[C@H]([C@@H](C)O)NC(=O)[C@H]([C@H](O)[C@@H](O)c5ccc(O)cc5)NC(=O)[C@@H]5C[C@@H](O)CN5C(=O)[C@H]([C@@H](C)O)NC4=O)cc3)cc2)cc1 [Anidulafungin] + CN(C)C/C=C/C(=O)Nc1cc2c(Nc3ccc(F)c(Cl)c3)ncnc2cc1O[C@H]1CCOC1 [Afatinib] | 55.5 |
| COc1cc2c(Oc3ccc4[nH]c(C)cc4c3F)ncnc2cc1OCCCN1CCCC1 [Cediranib (AZD217)] + CN(C)C/C=C/C(=O)Nc1cc2c(Nc3ccc(F)c(Cl)c3)ncnc2cc1O[C@H]1CCOC1 [Afatinib] | 47.5 |
| CCOC(=O)C1=C(COCCN)NC(C)=C(C(=O)OC)C1c1ccccc1Cl.O=S(=O)(O)c1ccccc1 (stereo not given) [Amlodipine Besylate] + CN(C)C/C=C/C(=O)Nc1cc2c(Nc3ccc(F)c(Cl)c3)ncnc2cc1O[C@H]1CCOC1 [Afatinib] | 59.5 |
| Cc1cc(Nc2ncc(Cl)c(Nc3ccccc3S(=O)(=O)C(C)C)n2)c(OC(C)C)cc1C1CCNCC1 + CN(C)C/C=C/C(=O)Nc1cc2c(Nc3ccc(F)c(Cl)c3)ncnc2cc1O[C@H]1CCOC1 [Afatinib] | 44.4 |
| CNC(=O)c1cc(Oc2ccc(NC(=O)Nc3ccc(Cl)c(C(F)(F)F)c3)cc2)ccn1.Cc1ccc(S(=O)(=O)O)cc1 [Sorafenib Tosylate] + CN(C)C/C=C/C(=O)Nc1cc2c(Nc3ccc(F)c(Cl)c3)ncnc2cc1O[C@H]1CCOC1 [Afatinib] | 46.6 |
